Screens: PubChem, National Center for Advancing Translational Sciences (NCATS)
SARS PLP yeast: SARS-CoV PLP inhibition in yeast. Potency, µM (titrated, usually from 32.9 µM), most hits filed as activators. 330,000 tested, 0.19% active. S. cerevisiae expressing SARS-CoV PLpro, growth rescue; calls by dose curve; note: nearly all actives have a fitted effect of over 55% in size
HCV inh: inhibitors of hepatitis C virus infection; Huh7.5.1 HCVcc-Cre infection, luciferase reporter, 44 h; AID 651820; 340,000 tested, 3.4% active; Potency, µM (doses to about 41.8 µM), hits mostly inhibitors; active = well fitted inhibition curve with a large enough effect; inconclusive = small, poorly fitted or top-dose-only effect, or another doubt; inactive = no such curve, though single readings can be large or run the other way
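1,000 cells/well; 4 h culture; + compound; + HCVcc-Cre (~0.5 moi); 44 h; luciferase substrate, RT 15 min; read 15 sec.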
FMDV antiviral: foot and mouth disease virus antiviral activity | FMDV antiviral cell-based qHTS | Potency, µM (series often up to 57.9 µM), usual class: inhibitors | 410,000 tested, 1.2% active | AID 1159524; calls by dose curve; tested in HEK293T cells; note: read-out not given here; nearly all actives have a fitted effect of over 45% in size
MARV entry inh: blocks Marburg virus binding to or entry into cells; 300,000 tested, 1.8% active; AID 540276; Potency, µM (titrated, usually from 37.8 µM), most hits filed as inhibitors; Marburg virus pseudotyped entry inhibition, cell reporter; calls by dose curve; tested in HEK293 cells
HCMV antiviral: blocks human cytomegalovirus replication; HFF cells, HCMV-luciferase reporter, 72 h; stronger effect = lower value; activity change, negative = inhibition, % at 57.5 µM; 410,000 tested, 4.5% active; in the data active = activity change below about -60%; inconclusive = no clear call, values can overlap the other calls; inactive = above about -39%
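Compounds were evaluated in HFFs infected with an HCMV luciferase reporter virus (MOI 1 PFU/cell). Luciferase in lysates collected 72 h post infection served as the replication measure.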
Lassa entry inh: inhibitors of Lassa virus binding or cell entry; Potency, µM (series often up to 37.9 µM), hits mostly inhibitors; Lassa virus pseudotype entry inhibition, cell reporter; AID 540256; 300,000 tested, 1.2% active; calls by dose curve; tested in HEK293 cells; note: nearly all actives have a fitted effect of over 50% in size
Hits are given with their value; - = inactive; ? = inconclusive; . = no result shown; + = active, no number; ! = a repeat was not active. Only some compounds are listed: those with a hit (about 8% of all), similar ones and a draw of the others.

SMILES	SARS PLP yeast	HCV inh	FMDV antiviral	MARV entry inh	HCMV antiviral	Lassa entry inh
Cc1ccc(NC(=O)C(C)OC(=O)c2ccc(NS(=O)(=O)c3ccc(F)c(F)c3)cc2)cc1 (stereo not given)	-	?	?	?	-	?
Cc1sc(NC(=O)c2cccs2)c(C(=O)OC(C)C)c1C	-	-	-	?	-	-
COC1=CC(=O)c2ccccc2C1=O	-	1µM	?	.	.	.
O=C(CSc1nc2ccccc2c(=O)n1CCCN1CCOCC1)Nc1cccc(S(=O)(=O)N2CCCCCC2)c1	-	13µM	-	?	?	?
Cc1ccc(-n2ncc3c2CCCC3NC(=O)c2ocnc2C)cc1C (stereo not given)	.	?	?	?	-89	?
O=C(COc1ccccc1)Nc1ccc2c(c1)Cc1cc(NC(=O)COc3ccccc3)ccc1-2	-	?	-	-	-80	-
COc1cccc(CNC(=O)c2ccc3c(c2)nc2n3CCOC2)c1OC	.	.	-	.	-	-
N#Cc1c(NC(=O)CSc2nc(N)cc(=O)[nH]2)sc2c1CCCCCC2	-	?	.	?	?	-
CN(C)C(=O)c1ccc(Nc2nccc3c2cc(-c2ccsc2)n3C)cc1	.	.	.	.	-	.
CC(=O)Nc1ccc(S(=O)(=O)NCCC(=O)Nc2cccc(Cl)c2)cc1	-	-	-	?	-	.
CCOC(=O)c1c(-c2ccc(OC)cc2)csc1NC(=O)C1CCCO1 (stereo not given)	-	?	?	-	?	?
O=C(Nc1ccc([N+](=O)[O-])cc1)Nc1ccc(Cl)cc1F	-	-	-	?	-99.4	?
CCCCCCCNC(=O)C1(CC2CC(c3ccc(Cl)cc3)=NO2)CCNCC1 (stereo not given)	-	-	-	.	-100	.
O=C(NNC(=O)c1ccccc1Br)c1ccncc1	-	-	-	.	-65	.
O=C(c1ccccc1[N+](=O)[O-])N1CCC[C@@H]1c1noc2ccccc12	.	.	.	.	-61.6	.
O=C(NCCCCCCNC(=O)c1ccccc1O)c1ccccc1O	-	10µM	?	?	-79	-
OC(COCc1ccc(Cl)cc1)CN1CCN(CC(O)COCc2ccc(Cl)cc2)CC1 (stereo not given)	-	11µM	?	?	?	?
c1ccc(CCn2nnnc2C(c2cccnc2)N2CCN(c3nc4ccccc4s3)CC2)cc1 (stereo not given)	-	25µM	.	?	?	?
Cc1nn(C)c(C)c1S(=O)(=O)N(CC(=O)Nc1ccc(F)cc1F)c1ccc(C(C)C)cc1	.	.	-	-	-	-
CC1CCN(CCCC(=O)c2ccc(F)cc2)CC1	.	.	-	.	.	.
COc1ccccc1/C=C(\NC(=O)c1ccc(OC)c(OC)c1)C(=O)Nc1cccc([N+](=O)[O-])c1	-	-	-	-	-61	?
Cn1c(CNC(=O)CSc2n[nH]c(-c3ccccc3Cl)n2)nc2ccccc21	.	.	-	.	-	-
N#Cc1c(SCc2ccc(Cl)cc2)sc(C(=O)c2ccccc2)c1N	-	-	?	-	-	?
CC(=O)c1ccc(NC(=O)C2CCCN(C(=O)c3ccc(Cl)cc3)C2)cc1 (stereo not given)	-	-	-	?	-	-
Cc1cc(S(=O)(=O)N(Cc2ccc(F)cc2)CC2CCCO2)ccc1-n1cnnn1 (stereo not given)	-	-	.	-	-	?
SMILES	SARS PLP yeast	HCV inh	FMDV antiviral	MARV entry inh	HCMV antiviral	Lassa entry inh
CCOC(=O)N1CCc2c(sc(NCc3cccs3)c2C(=O)Nc2cc(Cl)ccc2OC)C1	.	.	-	.	-	-
CCC[C@@H]1NC(=O)CNC(=O)[C@H](Cc2ccccc2)NC(=O)[C@H]([C@H](C)O)NC(=O)[C@H](CCC(N)=O)NC(=O)C(C(C)C(C)Cl)NC(=O)[C@H](CC(C)C)N(C)C(=O)[C@H](C)NC(=O)CC(O)C(NC(=O)[C@@H](CC(C)C)NC=O)C(C)OC1=O (stereo not given in full)	.	.	.	.	-	.
O=C(CCCC(=O)c1ccc(F)cc1)c1ccc(F)cc1	-	-	-	?	-80	?
O=C(CSc1nccn1-c1ccc(F)cc1)Nc1ccc(OC(F)(F)F)cc1	.	.	-	.	-68.3	-
COc1ccccc1C(=O)/C=C/c1ccc(N2CCCCC2)c([N+](=O)[O-])c1	-	11.2µM	35.5µM	?	-80.3	?
COc1ccc(-c2nc(SCCOc3cc(C)ccc3C(C)C)n3[nH]c(=O)cc3n2)cc1	.	.	?	.	-	-
COc1ccc(NC(=O)c2cc(-c3cc(C)cs3)[nH]n2)cc1OC	.	.	-	.	-	.
COc1cccc(F)c1C(C[N+](=O)[O-])c1c(N)n(C)c(=O)n(C)c1=O (stereo not given)	-	7.94µM	31.6µM	.	-99.6	.
COc1ccc2nc(NC(=O)c3ccc(-n4nc(C)cc4C)cc3)sc2c1	-	-	-	-	-106	-
COc1ccc(CN(CCN(C)C)c2ccccn2)cc1	-	?	-	16µM!	-	-
CN(C)S(=O)(=O)c1cc(NC(=O)CN2CCN(c3ccccc3)CC2)ccc1Cl	-	-	-	?	-	3.55µM
COc1ccc(OC)c(NC(=O)c2cc(S(=O)(=O)NCc3ccco3)ccc2F)c1	-	25µM	-	?	-	-
CN(c1ccc2c(-c3ccccn3)noc2n1)c1ccc(F)cc1F	.	.	.	.	-	.
Cc1ccc(C(=O)NCC#N)cc1	-	-	-	?	-	-
N#C/C(=C(/O)COC(=O)CCC1CCCCC1)c1nc2ccccc2[nH]1	-	-	?	?	-68.8	?
NC(=O)C1(N2CCCCC2)CCN(C(=O)CSc2nc(C(F)(F)F)cc(=O)[nH]2)CC1	-	-	-	-	-65	-
C[C@H]1[C@@H](NS(=O)(=O)c2ccc(-c3ccccc3)cc2)CC[C@@]23CCCN2C(=O)CCC[C@@H]13	.	.	.	.	-	.
CSc1cccc(NS(=O)(=O)c2cn(C)c(C)n2)c1	.	.	-	.	-	-
C[C@H]1CN([C@@H](C)CO)S(=O)(=O)c2ccc(/C=C/c3ccccc3)cc2O[C@H]1CN(C)C(=O)NC1CCCCC1	.	.	-	.	-63	.
CCCc1c(NC(=O)Nc2ccc(F)cc2)cnn1-c1ccccc1	-	-	-	.	-67	.
CCOC(=O)c1c(C)oc2nc(C)nc(NCC3CCN(Cc4ccccc4C)CC3)c12	.	.	-	.	-103.7	-
CCN(CC)CCNc1cccc2sc3ccccc3c(=O)c12	.	.	?	.	-	.
COc1cccc(-n2nc(C(N)=O)c(O)cc2=O)c1	-	-	-	-	-	-
O=C(CN(CC1CCCO1)C(=O)c1nsc(Cl)c1Cl)NC1CCCC1 (stereo not given)	-	-	-	-	-66.4	-
CCn1c(C)cc(/C=C2/SC(=O)N(C(C)C(=O)OC)C2=O)c1C (stereo not given)	-	?	-	?	-	?
Cc1ccc([C@H]2/C(=C(\O)c3ccc(OC(C)C)cc3)C(=O)C(=O)N2CCN2CCOCC2)cc1	.	.	.	-	.	.
Cc1cc2c(c(-c3cnccn3)c1)OC(CNC(=O)c1cc(Cl)ccc1F)C2 (stereo not given)	.	.	-	.	.	.
CCC(C)C1NC(=O)C(NC(=O)C(CC(C)C)N(C)C(=O)C2CCCN2C(=O)C(C)O)C(C)OC(=O)C(Cc2ccc(OC)cc2)N(C)C(=O)C2CCCN2C(=O)C(CC(C)C)NC(=O)[C@H](C)C(=O)[C@H](C(C)C)OC(=O)CC1O (stereo not given in full)	.	?	?	?	-97.3	?
Cc1cccc(OCCn2c(SCC(N)=O)nc3ccccc32)c1	.	.	-	.	-	-
